Experimental data from PubChem BioAssay AID1224921 (Broad Institute, 2016).
Screen size: about 1,400 compounds; about 350 (25%) were called active. Roughly 2% stayed inconclusive and do not appear here. How the calls were made is not given here. These entries were drawn from the full list. Measured potencies and affinities stand elsewhere.

assay: C. difficile growth inhibition, confirmation, 4-point retest (AID 1224921); details: Clostridioides difficile clinical isolate growth, OD600, 24 h, active compounds read low; at 30 µM unless noted;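 further: plate controls were DMSO wells for no effect and levofloxacin 16 µg/mL wells for full effect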

Max activity, inactive:
CC(=O)N(C)C[C@H]1Oc2ncc(-c3ccc(C#N)cc3)cc2C(=O)N([C@H](C)CO)C[C@H]1C -10.1% [at 1.95 µM]
CO[C@H]1CN(C)C(=O)c2cc(NS(=O)(=O)c3cccc(F)c3)ccc2OC[C@H](C)N(Cc2cc(F)ccc2F)C[C@H]1C 7.97%
CCC(=O)Nc1ccc2c(c1)C(=O)N(C)C[C@@H](OC)[C@@H](C)CN(C(=O)CN1CCOCC1)[C@H](C)CO2 18.1%
CCCN1C[C@H](C)[C@H](OC)CN(C)C(=O)c2cc(NC(=O)c3cccc(OC)c3)ccc2OC[C@@H]1C -8.29% [at 0.5 µM]
C[C@H](CO)N1C[C@H](C)[C@@H](CN(C)Cc2ccc3c(c2)OCO3)Oc2ccc(NC(=O)Nc3ccc4c(c3)OCO4)cc2C1=O -9.66% [at 8 µM]
C[C@H](CO)N1C[C@H](C)[C@@H](CN(C)S(=O)(=O)CC(F)(F)F)OCc2ccccc2-c2c(n(C)c3ccccc23)C1=O 24.2%
CC(C)CC#Cc1ccc2c(c1)O[C@@H](CN(C)Cc1ccncc1)[C@H](C)CN([C@H](C)CO)S2(=O)=O 18.2% [at 8 µM]
C[C@@H]1CN([C@@H](C)CO)S(=O)(=O)c2ccc(C#CCC3CCCC3)cc2O[C@H]1CN(C)C(=O)CC1CC1 -15.8% [at 1.95 µM]
O=C(C[C@H]1CC[C@H](NC(=O)CCN2CCCCC2)[C@H](CO)O1)Nc1nccs1 -18.1% [at 8 µM]
C[C@H](O)C#Cc1cnc2c(c1)C(=O)N([C@@H](C)CO)C[C@H](C)[C@H](CN(C)Cc1ccc(-c3ccccc3)cc1)O2 31.6%
C[C@@H]1CN([C@@H](C)CO)C(=O)c2cc(C#CC3CCCCC3)cnc2O[C@H]1CN(C)Cc1cccnc1 21.1%
C[C@@H]1CN([C@@H](C)CO)C(=O)c2cc(C#CC3CCCCC3)cnc2O[C@@H]1CN(C)Cc1cccnc1 58.9%
CCCNC(=O)N(C)C[C@H]1Oc2ncc(C#CCc3ccccc3)cc2C(=O)N([C@@H](C)CO)C[C@@H]1C 16.1%
COc1ccc(C#Cc2cnc3c(c2)C(=O)N([C@@H](C)CO)C[C@H](C)[C@@H](CN(C)CC2CCOCC2)O3)cc1 8.65% [at 8 µM]
CC(=O)N(C)C[C@@H]1Oc2ncc(C#Cc3ccc(F)cc3)cc2C(=O)N([C@@H](C)CO)C[C@H]1C 24.8%
CCCN1C[C@@H](C)[C@@H](OC)CN(C)C(=O)c2cc(NC(=O)c3cccc(F)c3)ccc2OC[C@H]1C -11.3% [at 1.95 µM]
CO[C@@H]1CN(C)C(=O)c2cc(NC(C)=O)ccc2OC[C@@H](C)N(C(=O)c2ccccn2)C[C@@H]1C -15.1% [at 8 µM]
C[C@H]1CN([C@@H](C)CO)C(=O)Cc2cc(NS(=O)(=O)c3cccs3)ccc2O[C@@H]1CN(C)Cc1ccc(Cl)c(Cl)c1 33.5% [at 8 µM]
COc1ccc(NC(=O)Nc2ccc3c(c2)[C@H]2C[C@H](CC(=O)N[C@@H](C)c4ccccc4)O[C@@H](CO)[C@H]2O3)cc1 -8.28% [at 2.1 µM]
Cc1ccccc1S(=O)(=O)N1[C@H](CO)[C@@H](c2ccc(C#CC3CC3)cc2)[C@@H]1C#N 34.7%
COc1ccccc1C#Cc1ccc([C@H]2[C@@H](C#N)N(C(=O)C3CC3)[C@H]2CO)cc1 22.1% [at 8 µM]
O=C(C[C@@H]1CC[C@@H](NC(=O)Nc2cc(F)ccc2F)[C@H](CO)O1)NCc1ccc2c(c1)OCO2 8.77%
CO[C@@H]1CN(C)C(=O)c2ccc(NS(=O)(=O)c3cn(C)cn3)cc2OC[C@@H](C)N(Cc2ccc(C(F)(F)F)cc2)C[C@H]1C 35.5% [at 8 µM]
CO[C@@H](CN(C)S(=O)(=O)c1ccc(C)cc1)[C@H](C)CN(C(=O)Nc1ccccc1F)[C@@H](C)CO -7.73% [at 8 µM]
C[C@@H]1CCCCO[C@@H](CN(C)S(=O)(=O)c2cn(C)cn2)[C@H](C)CN([C@H](C)CO)C(=O)c2cc(NS(=O)(=O)c3ccccc3)ccc2O1 -10.5% [at 0.5 µM]
CO[C@@H]1CN(C)C(=O)c2cc(NS(=O)(=O)c3cn(C)cn3)ccc2OC[C@@H](C)N(Cc2ccc(C(F)(F)F)cc2)C[C@H]1C 43.6%
C[C@@H]1CN([C@H](C)CO)C(=O)c2cc(NC(=O)Nc3cccc4ccccc34)ccc2O[C@@H](C)CCCCO[C@H]1CN(C)S(=O)(=O)c1cn(C)cn1 30.5% [at 35 µM]
CO[C@H]1CN(C)C(=O)c2cc(NC(=O)c3cccc(F)c3)ccc2OC[C@H](C)N(C(C)=O)C[C@@H]1C -4.07% [at 1.95 µM]
C[C@@H]1CN([C@H](C)CO)S(=O)(=O)c2ccc(C3=CCCCC3)cc2O[C@@H]1CN(C)Cc1ccncc1 19.4%
COc1ccc(S(=O)(=O)Nc2ccc3c(c2)OC[C@@H](C)N(C)C[C@@H](C)[C@H](OC)CN(C)C3=O)cc1 -9.73% [at 1.95 µM]
C[C@@H]1CN([C@H](C)CO)C(=O)Cc2cc(NS(C)(=O)=O)ccc2O[C@@H]1CN(C)Cc1ccc(-c2ccccc2)cc1 52.1%
O=C(C[C@@H]1C[C@@H]2c3cc(NC(=O)Nc4ccc(C(F)(F)F)cc4)ccc3O[C@@H]2[C@H](CO)O1)NCc1ccccn1 -9.23% [at 1.95 µM]
CCCC(=O)Nc1ccc2c(c1)OC[C@@H](C)N(CCc1ccccc1)C[C@H](C)[C@H](OC)CN(C)C2=O -4.85% [at 1.95 µM]
C[C@H](CO)N1C[C@H](C)[C@H](CN(C)Cc2cccnc2)Oc2cc(C3=CCCCC3)ccc2S1(=O)=O 37%
O=C(C[C@H]1C[C@H]2c3cc(NC(=O)Nc4ccc(F)cc4)ccc3O[C@H]2[C@@H](CO)O1)NC1CCCC1 -13.7% [at 8 µM]
